# In the library only some 10% were active in any assay of this set; here they are far more common.
# BAZ2B block: BAZ2B (human) inhibition. Q9UIF8. AlphaScreen BAZ2B-H3K14Ac peptide displacement. Potency, µM (highest dose often 114 µM), inactives show at the highest dose activity change, negative = inhibition, usual class: inhibitors. 4.4% of 360,000 active. AID 504333; note: potency is the fitted concentration of half-maximal effect; % is set by controls: 0 for no effect and ±100 for the full control effect; nearly all actives have a fitted effect of over 60% in size
#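 Protein-peptide AlphaScreen: BAZ2B 50 nM, b-H3K14Ac 50 nM, 1x PBS pH 7.4 + 0.01% Tween-20. Preincubation 30 min RT; cpd 30 min RT (top 110 uM); beads 20 min RT, light-protected.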
# Six1-Eya2 inh: inhibitors of human Six1/Eya2 interaction. Q15475+O00167. activity change, % (test concentration not listed). 0.56% of 360,000 active. AlphaScreen GST-Six1/His-Eya2 binding, biochemical; stronger effect = lower value; in the data active = activity change below about -65%; inconclusive = mostly about -30% to -63%; note: % is set by controls: 0 for no effect and ±100 for the full control effect
# Target sequence (O00167 whole entry, looked up): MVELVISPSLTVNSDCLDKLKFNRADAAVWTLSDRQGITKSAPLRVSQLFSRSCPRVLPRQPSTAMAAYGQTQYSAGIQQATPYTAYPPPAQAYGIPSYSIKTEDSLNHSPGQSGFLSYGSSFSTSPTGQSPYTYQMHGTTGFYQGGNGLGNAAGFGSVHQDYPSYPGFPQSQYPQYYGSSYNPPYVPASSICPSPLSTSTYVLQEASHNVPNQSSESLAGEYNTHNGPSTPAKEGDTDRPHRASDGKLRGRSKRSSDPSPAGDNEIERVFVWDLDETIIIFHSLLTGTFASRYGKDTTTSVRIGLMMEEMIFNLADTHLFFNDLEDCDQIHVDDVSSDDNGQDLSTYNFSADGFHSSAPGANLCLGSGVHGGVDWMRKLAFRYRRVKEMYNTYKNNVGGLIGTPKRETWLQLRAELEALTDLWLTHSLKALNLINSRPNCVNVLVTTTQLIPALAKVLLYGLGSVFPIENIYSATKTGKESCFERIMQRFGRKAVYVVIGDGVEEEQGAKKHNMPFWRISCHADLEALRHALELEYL
# Target sequence (Q15475 whole entry, looked up): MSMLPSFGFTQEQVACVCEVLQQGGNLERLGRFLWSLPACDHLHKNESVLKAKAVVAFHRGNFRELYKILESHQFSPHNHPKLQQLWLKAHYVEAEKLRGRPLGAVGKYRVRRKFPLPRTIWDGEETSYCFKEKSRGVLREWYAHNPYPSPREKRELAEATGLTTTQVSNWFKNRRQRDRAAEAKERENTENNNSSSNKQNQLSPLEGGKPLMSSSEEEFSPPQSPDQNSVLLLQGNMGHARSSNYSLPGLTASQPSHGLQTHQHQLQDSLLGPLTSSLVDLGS
#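 Six1/Eya2 binding was read as AlphaScreen signal after compounds were pinned into GST-Six1 plus His-tagged Eya2 (5X stock 250/500 nM) in pH 8.0 Tris/NaCl/TCEP buffer, beads added, then incubated 1 h, 37 C, dark.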
# G9a block: G9a (human) methyltransferase inhibition. Q96KQ7. G9a H3K9 monomethylation, AlphaScreen, 2 h. Potency, µM (top dose mostly 102 µM), without a hit: top-dose activity, negative = inhibition, hits mostly inhibitors. 8.8% of 350,000 active. AID 504332; note: potency is the fitted concentration of half-maximal effect; % is set by controls: 0 for no effect and ±100 for the full control effect; nearly all actives have a fitted effect of over 75% in size
#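 Signal arises when biotinylated H3K9 peptide, once monomethylated, bridges streptavidin donor and antibody-captured acceptor beads. Enzyme at 20 nM was preincubated 15 min with test compounds; peptide 500 nM and SAM 20 uM then reacted for 2 h.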
# JMJD2A Tudor inh: blocks the human JMJD2A Tudor domain; Potency, µM (titrated, usually from 114 µM), without a hit: top-dose activity change, negative = inhibition, usual class: inhibitors; AlphaScreen JMJD2A-Tudor / H3K4me3 peptide binding; 4.4% of 390,000 active; AID 504339; O75164; note: potency is the fitted concentration of half-maximal effect; % is set by controls: 0 for no effect and ±100 for the full control effect; nearly all actives have a fitted effect of over 50% in size
# HP1b binding inh: blocks HP1-beta chromodomain binding to methylated histone tails | 0.56% of 390,000 active | Potency, µM (series often up to 114 µM), for the others: top-dose activity change, negative = inhibition, hits mostly inhibitors | AlphaScreen HP1-beta / biotin-H3K9me3 peptide binding; note: potency is the fitted concentration of half-maximal effect; nearly all actives have a fitted effect of over 70% in size
#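 Compound inhibition of the preformed complex between 50 nM HP1-beta and 50 nM biotinylated H3K9me3 peptide was read by AlphaScreen. Buffer was PBS pH 7.4 with 0.01% Tween-20. Incubations ran 30 min at room temperature, with 10 ug/mL donor/acceptor beads.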
# CtBP-E1A inh: blocks the CtBP interaction with E1A. AlphaScreen GST-E1A/His-CtBP binding, 1536-well; stronger effect = lower value. 0.49% of 340,000 active. activity change, % (concentration not given with the values); in the data active = activity change below about -65%; inconclusive = mostly about -30% to -63%; note: % is set by controls: 0 for no effect and ±100 for the full control effect
#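 Protein mix (5X: 125 nM each GST-E1A, His-CtBP) was incubated with pinned compound 2 h at 37 deg C in dark, in 50 mM Tris pH 8.0 buffer with 300 mM NaCl. Glutathione donor and nickel acceptor beads followed; AlphaScreen signal read after 1 h.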
# The depositor's hits bear a star; u = inconclusive; x = no result shown; [ ] = another dose, or the depositor's remark. Unless noted, calls come from the whole dose curve; as a rule, active = well fitted inhibition curve with a large enough effect; inconclusive = small, poorly fitted or top-dose-only effect; inactive = no such curve, though single readings can be large or run the other way.
SMILES,BAZ2B block,Six1-Eya2 inh,G9a block,JMJD2A Tudor inh,HP1b binding inh,CtBP-E1A inh
CCOC(=O)c1cc(S(=O)(=O)Nc2c(C)cc(C)cc2C)[nH]n1,u,x,18µM*,-29%,22%[57 µM],x
Cc1ccc(S(=O)(=O)NN=C2C3CC4CC(C3)CC2C4)cc1[N+](=O)[O-],-4%,2,22µM*,-16%[57.1 µM],48%,2
Cc1ccccc1-n1c(-c2ccoc2C)n[nH]c1=S,0%,3,2.2µM*,7.9µM*,5%,7
COc1ccc(S(=O)(=O)NCCSC(C)(C)C)c(Cl)c1Cl,-29%,-1,u,u,10%,2
Cc1nc2sccn2c1-c1nc(-c2cc3ccccc3o2)cs1,u,u,0%[59 µM],25µM*,-12%,u
CC(NC(=O)c1ccc(Br)cc1)c1ccccc1 (stereo not given),6%,4,3%,-18%,12%,14
Cc1c(C)n(Cc2ccccc2)c2ccc(C(=O)NC(C)c3ccccc3)cc12 (stereo not given),-17%,x,-37%[59 µM],-25%,29%,x
Oc1ccc2c(c1)c1ccccc1c1ncccc21,x,u,x,-10%,6%,u
CCc1ccccc1N1CCN(S(=O)(=O)c2cc(OC)ccc2OC)CC1,10%,-1,-2%,-4%,38%,0
Cc1ccc(-c2nnc3ccc(SCC(=O)Nc4cc(C)on4)nn23)cc1,3%,-3,u,-2%,29%,-8
COc1ccc2oc(C(=O)CCC(=O)O)c(N)c2c1,-9%,24,50µM*,-5%,70%,3
Cn1c2ccsc2c2ncn(Cc3ccccc3F)c(=O)c21,2%,x,1%[12.7 µM],-5%,46%,x
COc1ccc(C(=O)COC(=O)c2ccc(Cl)nc2)c(OC)c1,79µM*,2,-31%,-14%,-7%,9
O=C(N/C=N/O)C1=NOC(CNc2ncc(C(F)(F)F)cc2Cl)C1 (stereo not given),-10%,7,45µM*,-4%,11%,-4
Cc1cc(S(=O)(=O)ON2C(=O)c3ccccc3C2=O)ccc1F,-26%,3,7.1µM*,79µM*,u,x
COc1ccc2[nH]cc(CCNc3nc(-c4cccnc4)nc4ccccc34)c2c1,x,x,-3%[0.501 µM],x,x,x
O=c1c2c(-c3ccccc3)csc2ncn1/N=C/c1cccc([N+](=O)[O-])c1O,50µM*,u,40µM*,79µM*,-16%,-72*
O=C(Nc1c(-c2ccc3c(c2)OCO3)[nH][nH]c1=O)c1ccccc1,x,3,x,x,x,-22
C=CCNC(=S)N/N=C(\C)c1ccc(OC)cc1,u,-7,24%[59 µM],-21%,6%,-1
O=C(NCCN1CCc2ccccc2C1)C1CC(=O)N(C2CCCC2)C1 (stereo not given),u,-1,-36%[0.0925 µM],89µM*,14%,8
COc1ccc(-n2c(SCC(=O)N3CCCCC3C)nnc2-c2cccnc2)cc1 (stereo not given),16%,0,40µM*,4%,58%,-5
COc1cc(NC(=O)C/C(C)=N/NC(=O)C(=O)NCCO)c(OC)cc1Cl,-4%,-9,4%,u,2%,10
O=C1C=CC(=NN=C(c2ccccc2)c2ccccc2)C=C1,x,-3,x,x,x,3
COc1ccc(Nc2n[nH]c(N)c2C(N)=O)cc1,x,4,-33%,-24%,38%,2
COc1ccc(NC(=O)C2(C)CCN2C(=O)C(C)C)cc1F (stereo not given),x,5,x,x,x,-23
SMILES,BAZ2B block,Six1-Eya2 inh,G9a block,JMJD2A Tudor inh,HP1b binding inh,CtBP-E1A inh
O=C(CN1C(=O)/C(=C\c2cccc(Br)c2)Oc2ccccc21)NCCCN1CCOCC1,-6%,3,17%[59 µM],45µM*,58%,-8
Cc1nc2ccc(S(=O)(=O)Nc3cc(-c4nc5cccnc5s4)ccc3C)cc2s1,-25%,-25,50µM*,-7%,27%,-19
Cc1c(-c2ccccc2)n[nH]c1C(=O)NN,-24%,-13,40µM*,-4%,36%,-8
Cc1ccc(NC(=O)c2cc(-c3cccs3)nc3ccccc23)nc1,-18%,1,40µM*,11%,63%,22
O=P(O)(c1ccccc1)c1ccccc1O,-35%,4,10%[59 µM],u,53%,7
Cc1nc2ccccc2c(=O)n1/N=C/c1ccc2ccccc2c1O,u,u,28µM*,u,12%,-8
Cc1ccc(C)c(OCC(O)CN2CCC(C)CC2)c1C (stereo not given),50µM*,3,u,-23%[11.4 µM],-38%,11
Clc1cccc(CN2CCSCC2)c1,u,0,-30%[0.501 µM],22µM*,u,x
COc1cc(/C=N/n2c(COc3ccccc3)n[nH]c2=S)cc(OC)c1OC(C)=O,-3%,-12,10µM*,u,4%,x
Cc1ccc(-c2nc3c(c(=O)[nH]c(=O)n3Cc3ccccc3)n2C)o1,u,-15,1.4µM*,u,-11%,x
CC(=O)N(CCCNC(=O)c1ccccc1)C(=O)c1ccccc1,-6%,2,17%[2.33 µM],-15%,19%,-1
COc1ccc(N2C(=O)CSC2c2cccs2)cc1 (stereo not given),-8%,5,50µM*,-10%,12%,5
COc1ccc(-c2ccc(C(=O)O)o2)c([N+](=O)[O-])c1,u,0,56µM*,-6%,17%,5
O=C(Nc1cccc(S(=O)(=O)N2CCCCC2)c1)c1ccc2ncsc2c1,56µM*,u,u,28µM*,7%,-22
Oc1ccc2ccccc2c1N=Nc1ccc(F)cc1,2.2µM*,u,2µM*,2.2µM*,5.6µM*,-24
O=C(C[n+]1cccc2ccccc21)c1ccc(NC(=O)c2ccccc2)cc1,-25%,-6,25µM*,-9%,39%,-10
N/C(=N\OC(=O)COc1ccc(Cl)cc1Cl)c1ccccn1,-14%,-1,u,2%,28%,x
CCn1cc2nc(SCc3ccc(F)cc3)n(Cc3ccc(Cl)cc3)c(=O)c2n1,2%,x,3%[59 µM],5%,19%,x
CN(Cc1ccc(F)cc1)S(=O)(=O)c1nnc(NC(=O)c2ccccc2Cl)s1,-4%,x,u,6%,49%,x
CCN(CC)C(=O)CSc1nnc(COc2ccccc2)n1CC,1%,1,u,-7%,20%,2
O=S(=O)(Nc1ccc(-c2ccccc2)cc1)c1ccccc1,x,-6,x,-12%,5%,-1
COc1ccc(/C=N/N2CCN(C)CC2)c(OC)c1OC,-2%,0,-37%,-1%,26%,-23
CCOC(=O)CCNCC1COc2ccccc2O1 (stereo not given),7%,12,-17%[59 µM],-4%[11.4 µM],35%,6
COc1ccc2ccccc2c1CNCCCN1CCOCC1,-19%,-1,-14%,-7%,46%,11

# Source: PubChem BioAssay
